Reference: PubChem BioAssay (NCI)
About 79,000 compounds went through this panel and 15% of them were active in at least one assay; those are over-represented in the sample as a whole. A number with no mark means an inactive call. The source made the active and inactive calls. No stated cut-off is given here; in the data, active means growth inhibition above about 70%; inactive means the rest.

Key:
[1] = NCI Yeast Anticancer Drug Screen. Data for the mlh1 strain (AID 171);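 further: 0% = growth of vehicle-treated control cultures of the same strain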; conditions: S. cerevisiae mlh1 strain growth inhibition, active compounds read high
Outline: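 Compounds are applied to a genetically altered yeast strain, and its growth is compared with that of vehicle-treated cultures to give percent inhibition.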

[2] = NCI Yeast Anticancer Drug Screen. Data for the sgs1 strain (AID 173);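 further: 0% = growth of vehicle-only control cultures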; conditions: S. cerevisiae sgs1 mutant, active compounds read high
Outline: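 Compounds applied to genetically altered yeast; growth compared with vehicle-treated cultures to give % inhibition.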

[3] = NCI Yeast Anticancer Drug Screen. Data for the mlh1 rad18 strain (AID 175); conditions: S. cerevisiae mlh1 rad18 strain growth inhibition, active compounds read high
Outline: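 Cells of a genetically altered yeast strain, deficient in DNA damage repair, were treated with compound. Their growth was then compared with that of vehicle-treated cultures to give inhibition.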

[4] = NCI Yeast Anticancer Drug Screen. Data for the rad18 strain (AID 177); conditions: S. cerevisiae rad18 mutant growth inhibition, active compounds read high
Outline: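 Compounds are applied to a repair-deficient yeast strain, and growth is compared with that of vehicle-treated cultures to give percent inhibition.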

[5] = NCI Yeast Anticancer Drug Screen. Data for the rad52 strain (AID 147);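 further: 0% = growth of vehicle-treated control cultures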; conditions: S. cerevisiae rad52 mutant growth inhibition, active compounds read high
Outline: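 DNA repair-defective yeast; compound exposure; growth scored against vehicle controls.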

[6] = NCI Yeast Anticancer Drug Screen. Data for the wt1 strain (AID 149);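 further: 0% = growth of vehicle-treated wt1 cultures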; conditions: S. cerevisiae wt1 strain (SPY 50644) growth inhibition, active compounds read high
Outline: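 wt1 yeast, compound-treated; % growth inhibition vs vehicle control.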

[7] = NCI Yeast Anticancer Drug Screen. Data for the rad50EPP+ strain (AID 151);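 further: 0% = growth of vehicle-treated control cultures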; conditions: S. cerevisiae rad50 mutant strain, active compounds read high
Outline: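 rad50EPP+ yeast treated with test compounds. Readout: growth vs vehicle control.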

[8] = NCI Yeast Anticancer Drug Screen. Data for the mgt1 strain (AID 153); conditions: S. cerevisiae mgt1 mutant growth inhibition, active compounds read high
Outline: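 Growth inhibition relative to vehicle controls was scored for the mgt1 yeast strain after compound exposure.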

[9] = NCI Yeast Anticancer Drug Screen. Data for the rad50 strain (AID 155);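 further: 0% = growth of vehicle-only cultures of the same strain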; conditions: S. cerevisiae rad50 strain growth inhibition, active compounds read high
Outline: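 Genetically altered yeast (DNA repair pathway); compound treatment; growth inhibition vs vehicle ctrl.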

[10] = NCI Yeast Anticancer Drug Screen. Data for the mec2-1 strain (AID 157); conditions: S. cerevisiae mec2-1 strain, active compounds read high
Outline: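 Growth inhibition is read against vehicle-treated controls after compound exposure of the mec2-1 yeast strain, which is defective in DNA damage repair or cell cycle control.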

[11] = NCI Yeast Anticancer Drug Screen. Data for the rad14 strain (AID 159);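 further: 0% = growth of vehicle-treated control cultures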; conditions: S. cerevisiae rad14 strain growth inhibition, active compounds read high
Outline: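 Test compounds were applied to a repair-deficient yeast strain. Its growth was then compared with that of cultures given vehicle alone, and inhibition was expressed relative to those controls.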

[12] = NCI Yeast Anticancer Drug Screen. Data for the sgs1 mgt1 strain (AID 161);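 further: 0% = growth of cultures given vehicle only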; conditions: S. cerevisiae sgs1 mgt1 strain, active compounds read high
Outline: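 Compounds are added to genetically altered yeast, and growth is compared with cultures given vehicle alone to give percent inhibition.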

[13] = NCI Yeast Anticancer Drug Screen. Data for the cln2 rad14 strain (AID 165);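 further: 0% = growth equal to vehicle treated cultures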; conditions: S. cerevisiae cln2 rad14 strain, active compounds read high
Outline: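 Growth inhibition, relative to vehicle-treated controls, is the read-out. The test organism is a yeast strain with defined genetic alterations, cln2 rad14.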

[14] = NCI Yeast Anticancer Drug Screen. Data for the bub3 strain (AID 167); conditions: S. cerevisiae bub3 mutant strain, active compounds read high
Outline: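 Yeast carrying a defined mutation is treated with each compound, and growth is compared with that of vehicle-exposed cells to give inhibition.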

[15] = NCI Yeast Anticancer Drug Screen. Data for the wt2 strain (AID 169);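 further: 0% = growth of vehicle-treated yeast cultures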; conditions: S. cerevisiae wt2 strain growth inhibition, active compounds read high
Outline: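 Compound exposure of yeast; growth compared with vehicle controls; inhibition reported.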

[16] = at 5.0 µM (retest, dose inferred, filed as 0.5)
[17] = at 50.0 µM (retest, dose inferred, filed as 5.0)

## COc1cc([C@@H]2c3cc4c(cc3[C@H](OC3OC5COC(C(C)C)OC5C(O)C3O)C3COC(=O)[C@@H]32)OCO4)cc(OC)c1O (some centres undefined)
[1]; at 1.2 µM
  growth inhibition: -31%
[1]; at 3.7 µM
  growth inhibition: -8%
[1]; at 11.0 µM
  growth inhibition: -32%
[1]; at 33.0 µM
  growth inhibition: -29%
[1]; at 100.0 µM
  growth inhibition: 22%
[2]; at 1.2 µM
  growth inhibition: -6%
[2]; at 3.7 µM
  growth inhibition: -9%
[2]; at 11.0 µM
  growth inhibition: 1%
[2]; at 33.0 µM
  growth inhibition: -5%
[2]; at 100.0 µM
  growth inhibition: 45%
[3]; [16]
  growth inhibition: 18%
[3]; [17]
  growth inhibition: 44%
[3]; at 50.0 µM
  growth inhibition: -64.6%
[4]; at 1.2 µM
  growth inhibition: 6%
[4]; at 3.7 µM
  growth inhibition: -5%
[4]; at 11.0 µM
  growth inhibition: 2%
[4]; at 33.0 µM
  growth inhibition: -21%
[4]; at 100.0 µM
  growth inhibition: 41%

## CCN(CC)CCOc1cc(C)c2cc(Cc3ccccc3)ccc2n1
[5]; at 1.2 µM
  growth inhibition: -1%
[5]; at 3.7 µM
  growth inhibition: 2%
[5]; at 11.0 µM
  growth inhibition: 2%
[5]; at 33.0 µM
  growth inhibition: 18%
[5]; at 100.0 µM
  growth inhibition: 82% (active)
[6]; at 1.2 µM
  growth inhibition: 0%
[6]; at 3.7 µM
  growth inhibition: 1%
[6]; at 11.0 µM
  growth inhibition: -1%
[6]; at 33.0 µM
  growth inhibition: 3%
[6]; at 100.0 µM
  growth inhibition: 71% (active)
[7]; at 1.2 µM
  growth inhibition: 0%
[7]; at 3.7 µM
  growth inhibition: 0%
[7]; at 11.0 µM
  growth inhibition: 3%
[7]; at 33.0 µM
  growth inhibition: 7%
[7]; at 100.0 µM
  growth inhibition: 31%
[8]; at 1.2 µM
  growth inhibition: 2%
[8]; at 3.7 µM
  growth inhibition: 5%
[8]; at 11.0 µM
  growth inhibition: 10%
[8]; at 33.0 µM
  growth inhibition: 35%
[8]; at 100.0 µM
  growth inhibition: 98% (active)
[9]; at 1.2 µM
  growth inhibition: -40%
[9]; at 3.7 µM
  growth inhibition: -2%
[9]; [16]
  growth inhibition: 7%
[9]; at 11.0 µM
  growth inhibition: -1%
[9]; at 33.0 µM
  growth inhibition: 13%
[9]; [17]
  growth inhibition: 57%
[9]; at 50.0 µM
  growth inhibition: 88.2% (active)
[9]; at 100.0 µM
  growth inhibition: 92% (active)
[10]; at 1.2 µM
  growth inhibition: -2%
[10]; at 3.7 µM
  growth inhibition: -3%
[10]; [16]
  growth inhibition: -2%
[10]; at 11.0 µM
  growth inhibition: 1%
[10]; at 33.0 µM
  growth inhibition: 17%
[10]; [17]
  growth inhibition: 8%
[10]; at 50.0 µM
  growth inhibition: 82.7% (active)
[10]; at 100.0 µM
  growth inhibition: 84% (active)
[11]; at 1.2 µM
  growth inhibition: 4%
[11]; at 3.7 µM
  growth inhibition: 16%
[11]; at 11.0 µM
  growth inhibition: 25%
[11]; at 33.0 µM
  growth inhibition: 36%
[11]; at 100.0 µM
  growth inhibition: 99% (active)
[12]; [16]
  growth inhibition: 5%
[12]; [17]
  growth inhibition: 47%
[12]; at 50.0 µM
  growth inhibition: 96% (active)
[13]; [16]
  growth inhibition: 2%
[13]; [17]
  growth inhibition: -5%
[13]; at 50.0 µM
  growth inhibition: 53.9%
[14]; at 1.2 µM
  growth inhibition: 2%
[14]; at 3.7 µM
  growth inhibition: 1%
[14]; [16]
  growth inhibition: 2%
[14]; at 11.0 µM
  growth inhibition: 9%
[14]; at 33.0 µM
  growth inhibition: 38%
[14]; [17]
  growth inhibition: 13%
[14]; at 50.0 µM
  growth inhibition: 88.2% (active)
[14]; at 100.0 µM
  growth inhibition: 81% (active)
[15]; at 1.2 µM
  growth inhibition: -1%
[15]; at 3.7 µM
  growth inhibition: -2%
[15]; at 11.0 µM
  growth inhibition: 2%
[15]; at 33.0 µM
  growth inhibition: 13%
[15]; at 100.0 µM
  growth inhibition: 94% (active)
[1]; at 1.2 µM
  growth inhibition: 0%
[1]; at 3.7 µM
  growth inhibition: 1%
[1]; at 11.0 µM
  growth inhibition: 11%
[1]; at 33.0 µM
  growth inhibition: 28%
[1]; at 100.0 µM
  growth inhibition: 94% (active)
[2]; at 1.2 µM
  growth inhibition: 0%
[2]; at 3.7 µM
  growth inhibition: 3%
[2]; at 11.0 µM
  growth inhibition: 12%
[2]; at 33.0 µM
  growth inhibition: 35%
[2]; at 100.0 µM
  growth inhibition: 96% (active)
[3]; [16]
  growth inhibition: 5%
[3]; [17]
  growth inhibition: 28%
[3]; at 50.0 µM
  growth inhibition: 96% (active)
[4]; at 1.2 µM
  growth inhibition: 3%
[4]; at 3.7 µM
  growth inhibition: 15%
[4]; at 11.0 µM
  growth inhibition: 28%
[4]; at 33.0 µM
  growth inhibition: 65%
[4]; at 100.0 µM
  growth inhibition: 99% (active)

## CCC1(OC(=O)CN2CCN(CCO)CC2)C(=O)OCc2c1cc1n(c2=O)Cc2cc3ccccc3nc2-1 (centres undefined)
[5]; at 1.2 µM
  growth inhibition: 35%
[5]; at 3.7 µM
  growth inhibition: 49%
[5]; at 11.0 µM
  growth inhibition: 70% (active)
[5]; at 33.0 µM
  growth inhibition: 89% (active)
[5]; at 100.0 µM
  growth inhibition: 93% (active)
[6]; at 1.2 µM
  growth inhibition: 9%
[6]; at 3.7 µM
  growth inhibition: 15%
[6]; at 11.0 µM
  growth inhibition: 24%
[6]; at 33.0 µM
  growth inhibition: 13%
[6]; at 100.0 µM
  growth inhibition: 7%
[7]; at 1.2 µM
  growth inhibition: 16%
[7]; at 3.7 µM
  growth inhibition: 17%
[7]; at 11.0 µM
  growth inhibition: 42%
[7]; at 33.0 µM
  growth inhibition: 60%
[7]; at 100.0 µM
  growth inhibition: 82% (active)
[8]; at 1.2 µM
  growth inhibition: -18%
[8]; at 3.7 µM
  growth inhibition: -20%
[8]; at 11.0 µM
  growth inhibition: -19%
[8]; at 33.0 µM
  growth inhibition: -23%
[8]; at 100.0 µM
  growth inhibition: -45%
[9]; at 1.2 µM
  growth inhibition: 18%
[9]; at 3.7 µM
  growth inhibition: 57%
[9]; [16]
  growth inhibition: 4%
[9]; at 11.0 µM
  growth inhibition: 74% (active)
[9]; at 33.0 µM
  growth inhibition: 88% (active)
[9]; [17]
  growth inhibition: 83% (active)
[9]; at 50.0 µM
  growth inhibition: 17.9%
[9]; at 100.0 µM
  growth inhibition: 92% (active)
[10]; at 1.2 µM
  growth inhibition: -23%
[10]; at 3.7 µM
  growth inhibition: -19%
[10]; [16]
  growth inhibition: 4%
[10]; at 11.0 µM
  growth inhibition: -12%
[10]; at 33.0 µM
  growth inhibition: -21%
[10]; [17]
  growth inhibition: -2%
[10]; at 50.0 µM
  growth inhibition: 20.1%
[10]; at 100.0 µM
  growth inhibition: 29%
[11]; at 1.2 µM
  growth inhibition: -13%
[11]; at 3.7 µM
  growth inhibition: -4%
[11]; at 11.0 µM
  growth inhibition: -25%
[11]; at 33.0 µM
  growth inhibition: -14%
[11]; at 100.0 µM
  growth inhibition: -20%
[12]; [16]
  growth inhibition: -8%
[12]; [17]
  growth inhibition: -10%
[12]; at 50.0 µM
  growth inhibition: 3.05%
[13]; [16]
  growth inhibition: 20%
[13]; [17]
  growth inhibition: 17%
[13]; at 50.0 µM
  growth inhibition: 8.9%
[14]; at 1.2 µM
  growth inhibition: -4%
[14]; at 3.7 µM
  growth inhibition: 1%
[14]; [16]
  growth inhibition: 0%
[14]; at 11.0 µM
  growth inhibition: -10%
[14]; at 33.0 µM
  growth inhibition: -14%
[14]; [17]
  growth inhibition: 3%
[14]; at 50.0 µM
  growth inhibition: -21.4%
[14]; at 100.0 µM
  growth inhibition: -30%
[15]; at 1.2 µM
  growth inhibition: 11%
[15]; at 3.7 µM
  growth inhibition: 9%
[15]; at 11.0 µM
  growth inhibition: 14%
[15]; at 33.0 µM
  growth inhibition: 5%
[15]; at 100.0 µM
  growth inhibition: -4%
[1]; at 1.2 µM
  growth inhibition: 1%
[1]; at 3.7 µM
  growth inhibition: -5%
[1]; at 11.0 µM
  growth inhibition: -12%
[1]; at 33.0 µM
  growth inhibition: -20%
[1]; at 100.0 µM
  growth inhibition: -13%
[2]; at 1.2 µM
  growth inhibition: 30%
[2]; at 3.7 µM
  growth inhibition: 21%
[2]; at 11.0 µM
  growth inhibition: 26%
[2]; at 33.0 µM
  growth inhibition: 21%
[2]; at 100.0 µM
  growth inhibition: 24%
[3]; [16]
  growth inhibition: -8%
[3]; [17]
  growth inhibition: -1%
[3]; at 50.0 µM
  growth inhibition: 78.3% (active)
[4]; at 1.2 µM
  growth inhibition: 9%
[4]; at 3.7 µM
  growth inhibition: 19%
[4]; at 11.0 µM
  growth inhibition: 6%
[4]; at 33.0 µM
  growth inhibition: 6%
[4]; at 100.0 µM
  growth inhibition: 1%
